SKN-1 inh: inhibitors of C. elegans SKN-1 | C. elegans VP596 Pgst-4::GFP/RFP ratio, acrylamide-induced, 24 h | inhibition, % at 21.8 µM | 0.49% of 360,000 active | AID 624304;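 active = interference check ratio from 0.5 to 1.5 plus GFP to RFP signal ratio inhibition reaching or exceeding a fixed threshold, cut at about 30% in these data, passing the limit was not always enough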
ATG4B inhibitor: blocks human ATG4B protease cleavage of LC3 substrate; inhibition, % at 8.33 µM; 0.51% of 340,000 active; ATG4B cleavage of LC3-PLA2, NBD-HPC fluorescence, 1 h; Q9Y4P1; in the data active = inhibition above about 40%
Target sequence (Q9Y4P1 whole entry, looked up): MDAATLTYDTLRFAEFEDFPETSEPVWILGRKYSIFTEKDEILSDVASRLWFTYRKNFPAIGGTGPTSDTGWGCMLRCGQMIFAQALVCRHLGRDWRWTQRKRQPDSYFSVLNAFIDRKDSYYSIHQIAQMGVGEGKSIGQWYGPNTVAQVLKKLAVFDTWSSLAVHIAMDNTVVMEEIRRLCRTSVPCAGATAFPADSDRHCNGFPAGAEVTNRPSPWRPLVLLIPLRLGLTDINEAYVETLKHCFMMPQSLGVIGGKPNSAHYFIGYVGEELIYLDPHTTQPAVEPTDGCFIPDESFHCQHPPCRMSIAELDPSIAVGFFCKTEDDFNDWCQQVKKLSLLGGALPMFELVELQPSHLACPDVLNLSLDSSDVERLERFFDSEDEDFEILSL
M1 PAM: potentiates human M1 receptor response to acetylcholine; activation, % at 3 µM; 0.088% of 360,000 active; AID 588819; P11229; CHO-K1 hM1, Fluo-8 calcium fluorescence, ACh EC20; 0% = ACh EC20, 100% = maximal ACh; in the data active = activation above about 19%, passing the limit was not always enough
M1 antag: antagonists of human M1 muscarinic receptor. inhibition, % at 3 µM. 1.3% of 360,000 active. CHO-K1 hM1, Fluo-8 calcium fluorescence, ACh EC80 antagonist. P11229. AID 588852;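 active = percent inhibition above its own plate's cutoff, namely the mean of that plate's compound wells plus 3 SD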;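 note: peak over basal fluorescence ratio during 140 s after agonist addition; 0% = ACh EC80 plus DMSO and 100% = DMSO alone without agonist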
Myeloid diff MLP: promotes myeloid progenitor differentiation; ER-HoxA9 myeloid progenitors, lysozyme-GFP differentiation, flow cytometry; calls only at 10 µM; 1% of 360,000 active; AID 624256;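 active = normalized GFP-positive differentiation at or above the plate's own cutoff, the solvent-only control mean plus 3 SD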;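 note: cells exposed to compound for four days before flow analysis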
CHRM1 agonist: activates human CHRM1 receptor; activation, % at 3 µM; P11229; CHO-K1 hM1, Fluo-8 calcium fluorescence, agonist mode; 0% DMSO, 100% acetylcholine EC100; AID 588814; 0.33% of 360,000 active;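 active = activation above the run's mean compound activation plus 3 SD, cut at about 16% in these data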;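 note: peak over basal fluorescence ratio within a 140 s kinetic read after compound addition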
* = called active by the depositor; i = inactive; / = no result shown; + = active, no number. Rows were chosen to be rich in hits. Some 3.5% of all compounds tested hit in one or more screens of this group.

SMILES	SKN-1 inh	ATG4B inhibitor	M1 PAM	M1 antag	Myeloid diff MLP	CHRM1 agonist
Cc1cc2ccccc2n1CCNC(=O)c1ccccc1	48*	0	-6	11	i	-2
O=C(CN1CCCCC1)NN(Cc1ccccc1)c1ccccc1	12	3	-34	61*	i	-13
COCCN(C(=S)Nc1cc(C)cc(C)c1)C(C)c1cccs1 (stereo not given)	-4	-4	-2	7	i	-4
N=C1C=CC(=C(c2ccc(N)cc2)c2ccc(N)cc2)C=C1	60*	-2	-2	5	i	-8
CC(NC(=O)C12CC3CC(CC(C3)C1)C2)C(=O)NN=Cc1ccc([N+](=O)[O-])o1 (stereo not given)	9	-15	9	102*	i	-9
CCOC(=O)C1=CNS(=O)(=O)NC1c1ccc(C[C@H](NC(=O)CNC(=O)CCc2ccccc2)C(N)=O)cc1 (stereo not given in full)	-10	1	10	-13	i	-2
Nc1c(C(=O)c2ccccc2)sc2snc(SCC(=O)c3ccccc3)c12	-9	2	5	4	+	2
Cc1cc(C)cc(Nc2nc(-c3ccc(S(=O)(=O)N4CCCC4)cc3)cs2)c1	9	-3	-7	10	+	-1
CCOc1ccccc1N=C1SCC(C)N1C(=O)C1CCN(c2ncnc3sc(C)c(C)c23)CC1 (stereo not given)	-1	6	4	-1	i	-5
c1ccc(-c2noc(-c3ccncc3)n2)nc1	-8	-13	3	-7	i	-3
CC1(C(=O)Nc2ccc3[nH]ncc3c2)CCN1C(=O)C/C=C/c1ccccc1 (stereo not given)	3	/	8	-19	+	-3
CC1CN(C(=O)c2cccc(S(=O)(=O)N3CCN(c4ccc(F)cc4)CC3)c2)CC(C)O1 (stereo not given)	-8	-2	0	-5	i	2
COc1ccc(/C=N/NC(=O)c2nc(-c3ccccc3)cc(-c3ccccc3)n2)cc1O	4	17	-19	38*	i	-6
COC(=O)c1ccc(COC(=O)C2CCN(S(=O)(=O)c3ccc(C)c(C)c3)CC2)o1	-11	-3	6	-11	i	-4
Cc1nccn1CCc1n[nH]c(=S)n1Cc1ccccc1	2	-2	-21	60*	i	-5
CC(=O)N1CCN(c2ccccc2NC(=O)c2ccc(C#N)cc2F)CC1	-10	-9	0	12	i	-3
O=C(COc1ccc([N+](=O)[O-])cc1)Nc1cccc2nsnc12	6	-3	16	-9	i	0
OC(CCN1CCCCC1)(c1ccccc1)C1C[C@@H]2C=C[C@H]1C2 (stereo not given in full)	-3	-6	-26	99*	i	-9
COc1ccc(S(=O)(=O)Nc2ccc(F)c(F)c2)cc1C(=O)N1CCOCC1	-4	2	2	-6	/	-4
Cc1csc(-c2cc(C(=O)NCc3ccc(F)cc3)n[nH]2)c1	16	/	9	-16	i	0
O=C(NNC(=O)c1ccc(NC(=O)c2ccccc2)cc1)c1ccc(F)cc1	4	4	4	-6	i	-2
Cc1nc(SCC(=O)N2CC(=O)Nc3ccccc32)nc(C)c1C	-1	0	-2	10	i	-3
O=C(NCCC1=CCCCC1)C1CCC(=O)N(Cc2ccc(Cl)cc2)C1 (stereo not given)	6	3	2	-4	+	-5
Cc1cc(C)c[n+](CC(=O)c2ccc(-c3ccccc3)cc2)c1	5	3	-23	36*	i	-14
CCN(CC(=O)Nc1cc(Cl)ccc1C)C(=O)c1ccc(N2CCCC2=O)cc1	7	-10	5	-3	i	-2
Cn1nnnc1Sc1ncnc2scc(-c3ccccc3Br)c12	-7	8	0	-4	+	-9
COC1=C/C(=C/c2c(N)n3nc(-c4ccc(C)cc4)sc3nc2=O)C=CC1=O	3	28	-5	13	/	-1
COc1ccc(-n2c(SCC(=O)N3CCC(C(=O)O)CC3)nc3ccccc3c2=O)cc1OC	-8	-9	11	-9	i	1
Cc1ccc(OCC(=O)Nc2ccc3c(c2)nc(CCN2CCN(c4ccccn4)CC2)n3C)cc1	5	/	-28	62*	i	-1
